# Most compounds without a hit are left out; they make up all but 4.9% or so of the library.
# HSF-1 act: increases HSF-1 driven luciferase reporter signal; NIH3T3-HGL HSF-1 luciferase reporter, MG132, 8 h; 100% = twice DMSO control signal; activation, % at 9 µM; 300,000 tested, 1.7% active;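 active means mean replicate activation of at least 50% with a set share of replicates each reaching 50%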;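 further: 0% = median of the neutral control wells and 100% = twice that signal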
# HSP90 refold inh: inhibitors of HSP90 luciferase refolding in rabbit reticulocyte lysate; inhibition, % at 5.6 µM; luciferase refolding luminescence, 3 h; 290,000 tested, 0.91% active;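 active means inhibition above the screen-wide mean plus 3 SD, computed separately per campaign, cut at about 16% in these data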;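 further: 0% = DMSO wells and 100% = 60 µM geldanamycin wells; inhibitors lower the luminescence because luciferase stays unfolded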
# dFosB act-1: enhances mouse delta FosB homodimer DNA binding; P13346; purified delta FosB, TAMRA-CDK5 oligo fluorescence polarization; percent of positive-control signal above neutral wells; activation, % at 25 µM; 340,000 tested, 0.99% active; AID 493131;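 active means mean activation above about 17%, with every replicate also reaching it, limit read from the data, passing the limit was not always enough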
# Target sequence (P13346 whole entry, looked up): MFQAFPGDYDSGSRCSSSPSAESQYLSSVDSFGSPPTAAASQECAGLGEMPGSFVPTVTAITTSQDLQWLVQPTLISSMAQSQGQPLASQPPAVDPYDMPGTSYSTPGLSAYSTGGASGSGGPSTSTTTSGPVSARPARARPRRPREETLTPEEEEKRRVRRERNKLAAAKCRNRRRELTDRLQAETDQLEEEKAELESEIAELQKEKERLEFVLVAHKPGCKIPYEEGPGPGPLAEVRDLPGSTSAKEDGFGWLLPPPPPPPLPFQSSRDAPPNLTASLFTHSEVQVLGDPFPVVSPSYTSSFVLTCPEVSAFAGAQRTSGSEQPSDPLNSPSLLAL
# HSF1 inh: HSF1 inhibition. NIH3T3-HGL HSE-luciferase, MG132-induced, luminescence 8 h; active compounds read low. activity change, negative = inhibition, % at 7.5 µM (by protocol). 300,000 tested, 0.77% active;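 active means more than half of replicate wells show activity change below -50%, luminescence cut by over half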;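 further: luciferase reports HSF-1 transcriptional activity via heat shock element; 0% = median of DMSO wells and -100% = zero luminescence signal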
# MPTP block: inhibitors of mitochondrial permeability transition pore; isolated mouse mitochondria, Ca2+ swelling absorbance, 30 min; 360,000 tested, 1.4% active; inhibition, % at 10 µM; AID 602449;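 active means inhibition of 50% or more, scaled per plate between neutral and stimulator controls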;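 further: 0% = DMSO wells given calcium and 100% = 1 mM EGTA wells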
# Platelet DG rel: platelet dense granule release activity | human platelet-rich plasma, SFLLRN dense granule ATP release, luminescence | inhibition, %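 (compounds screened at 7.5 µM in platelet-rich plasma)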 | 300,000 tested, 0.22% active | AID 1663;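 active means mean replicate score, as percent of positive control, at or above 50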
# dFosB act-2: delta FosB (mouse) homodimer activation | purified delta FosB, TAMRA-CDK5 oligo fluorescence polarization; normalised: neutral wells 0, positive control 100 | shares compounds with dFosB act-1 | AID 588690 | 2,400 tested, under 10 active | activation, % at 24.9 µM;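 active means highest replicate activation at or above 34% and every replicate reaching that threshold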;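 further: higher polarization means more probe DNA bound by delta FosB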
# * hit, by the source's call; . = not tested or not shown.
SMILES,HSF-1 act,HSP90 refold inh,dFosB act-1,HSF1 inh,MPTP block,Platelet DG rel,dFosB act-2
Cc1csc(=O)n1CCC(=O)NCc1ccc(F)cc1,.,.,-2,.,0,.,.
COc1cccc(C(=O)Nc2nnc(-c3ccc(Cl)cc3)o2)c1,-4,.,23*,-5,-23,27,-2
Cc1ccc(C(=O)Nc2cccc(NC(=O)CN3CCCCC3)c2)cc1,10,2,-1,7,0,0,.
CCOc1ccccc1NC(=O)Nc1ccc2c(c1)OCO2,16,-1,-12,5,-2,4,.
Cc1ccc(NC(=O)[C@H](Cc2c[nH]c3ccccc23)NC(=O)[C@@H]2Cc3ccccc3CN2)c(C)c1,-1,3,34*,-2,5,0,4
O=C(CSc1nc2sc3c(c2c(=O)n1-c1ccccc1)CCCC3)NCc1ccco1,0,-4,52*,-4,-1,7,8
COc1ccc([N+](=O)[O-])cc1NC(=O)CCNC(=O)Cn1ccc2ccccc2c1=O,14,1,19*,-7,0,5,-5
COC(=O)Nc1ccc(S(=O)(=O)NNC(=O)c2c(O)c3ccccc3[nH]c2=O)cc1,-4,-6,24*,6,0,5,-1
Cc1ccc(C(=O)COC(=O)c2ccc3c(c2)C(=O)N(c2cccc4ncccc24)C3=O)cc1,-29,6,49*,-24,1,-13,5
CCN(CC)CCN1C(=O)c2cccc3cc(N)cc(c23)C1=O,-8,4,24*,6,0,.,-4
O=C(Nc1cc(Br)ccc1O)c1cc(-c2ccc3c(c2)OCO3)on1,-2,6,77*,-2,0,17,1
CCn1nc(C)c(CN2CCC(Oc3ccc(C(=O)N4CCCC4)cc3)CC2)c1C,-28,0,1,-4,-2,8,.
O=C(Nc1nnc(Cc2ccc(F)cc2)s1)Nc1ccccc1F,0,0,27*,1,4,3,7
COc1ccc(C(=O)Nc2ccc(NC(=O)c3cccs3)cn2)cc1,25,0,33*,0,0,14,2
CC1CCCC(C)N1C(=O)COC(=O)CNS(=O)(=O)c1ccc2ccccc2c1 (configuration not stated),.,.,.,.,1,.,.
CC(C)C[C@H](NC(=O)[C@@H]1Cc2ccccc2CN1)C(=O)Nc1ccc(C(C)C)cc1,-38,2,23*,-26,0,-2,-2
COCCN(Cc1ccccc1)C(=O)c1cccc(S(=O)(=O)N2CCN(Cc3ccccc3)CC2)c1,.,.,.,.,0,.,.
COCCN(C(=O)COC(=O)CCS(=O)(=O)c1ccccc1)c1c(N)n(Cc2ccccc2)c(=O)[nH]c1=O,-7,.,-4,-3,0,1,.
O=C(CCCn1c(=O)[nH]c2cc(Cl)ccc2c1=O)NCC1CCCO1 (configuration not stated),-31,3,1,-18,-1,7,.
Cc1cc(C)c2nc(N(CCN(C)C)C(=O)c3ccc4ccccc4c3)sc2c1,-8,3,21*,-2,2,-3,6
O=C(CC1Sc2ccccc2NC1=O)NCc1ccc(Cl)cc1 (configuration not stated),10,2,9,4,-2,-1,.
COc1cccc(C(NC(C)=O)c2nc(-c3ccccc3)cs2)c1 (configuration not stated),.,.,.,.,0,.,.
COC(=O)c1sc2ncccc2c1OCc1c(Cl)cccc1Cl,-7,-1,35*,3,5,-11,5
O=C(/C=C/c1cccs1)Nc1cccc(NC(=O)/C=C/c2cccs2)n1,6,6,21*,-4,8,-9,-6
Cc1ccc(Nc2nc(Nc3ccc(C)cc3)nc(SC3=NCCS3)n2)cc1,5,1,26*,-3,5,1,5
SMILES,HSF-1 act,HSP90 refold inh,dFosB act-1,HSF1 inh,MPTP block,Platelet DG rel,dFosB act-2
Cc1ccc(NC(=O)[C@H](NC(=O)[C@@H]2Cc3ccccc3CN2)c2ccccc2)c(C)c1,-3,-3,-7,4,-1,-1,.
CN(C)CCN(C(=O)c1ccc(S(=O)(=O)N(C)c2ccccc2)cc1)c1nc2ccc(Cl)cc2s1,2,-5,28*,5,1,0,1
CN(CC(=O)Nc1cccc(F)c1)C(=O)CC1CCCCC1,0,.,-2,-5,-1,-2,.
CCN(CC)C(=O)Cn1nc(-c2ccc(Cl)cc2)c2ccccc2c1=O,-6,1,-16,0,0,-4,.
CCCN(C(=O)COc1ccc(C(C)=O)cc1OC)C1CCS(=O)(=O)C1 (configuration not stated),.,.,-3,.,0,.,.
CCCCN=Cc1c(C)[nH]n(-c2ccccc2)c1=S,-1,1,-3,-8,-3,-17,.
CN(C)c1ccnc(NCc2ccccc2)c1C#N,11,4,-3,4,0,1,.
O=C(Nc1ccccc1)N1CC=C(c2ccccc2)CC1,33,-12,.,22,.,7,.
Cc1nc(N2CCOCC2)c2c(C)c(C(=O)Nc3ccccc3C(F)(F)F)sc2n1,3,-2,-1,7,1,-1,.
Cc1ccc(C(=O)OCC(=O)Nc2cc(F)ccc2F)cc1NC(=O)c1ccco1,-6,-7,32*,-6,0,2,8
COc1ccc(NC(=O)c2ccccc2NC(=O)c2ccco2)c(OC)c1,4,-1,2,1,0,11,.
Cc1occc1C(=O)Nc1ccc([N+](=O)[O-])cc1Br,5,0,-3,2,0,3,.
O=C(CSc1nnc(-c2ccncc2)n1Cc1ccco1)Nc1nc(-c2ccccc2)cs1,0,-2,33*,6,0,-8,-2
O=C(Cn1cnc2c(nnn2-c2ccccc2)c1=O)NCc1ccc(F)cc1,9,1,19*,2,0,5,4
CO[C@H]1CN(C)C(=O)c2ccc(NC(=O)C3CCC3)cc2OC[C@H](C)N(Cc2ccc(F)cc2)C[C@@H]1C,.,.,.,.,-1,.,.
COc1ccc(-c2nc3ccccc3c(=O)o2)cc1OC,6,0,-40,-5,1,-1,.
CS(=O)(=O)N(CC(=O)N1CCCCCC1)c1cccc(F)c1,4,1,0,-1,-1,-2,.
COc1ccc(Cl)cc1NC(=O)c1nnn(CC(=O)Nc2cc(C)cc(C)c2)c1N,7,2,103*,6,-2,3,1
O=C1COc2ccc(C(=O)COC(=O)c3cc(S(=O)(=O)NCc4ccccc4)ccc3O)cc2N1,0,-1,66*,-5,5,0,-1
O=C(N/N=C/c1cccc2ccccc12)c1cc2ccccc2o1,35,1,20*,-3,-1,1,5
CCC(=O)N(C)C[C@H]1Oc2ncc(C#Cc3ccncc3)cc2C(=O)N([C@@H](C)CO)C[C@@H]1C,.,.,.,.,0,.,.
